A selection: hits, their analogues and other compounds. The true share with any hit is near 3.2%.
15-hLO-2 inh: 15-hLO-2 (ALOX15B) enzyme inhibition | O15296 | purified 15hLO-2, xylenol orange hydroperoxide absorbance | Potency, µM (top dose mostly 57.1 µM), without a hit: at the top dose activity change, negative = inhibition, most hits filed as inhibitors | 110,000 tested, 0.56% active; also: potency is read from the fitted curve at half-maximal effect; nearly all actives have a fitted effect of over 60% in size
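Read-out: hydroperoxide product oxidises ferrous iron, measured as xylenol orange complex via the 573-to-405 nm absorbance ratio after 30 min. Reaction: 50 nM enzyme, 15 min compound preincubation, 45 uM arachidonic acid, 90 min RT, Hepes pH 7.5 with Triton X-100.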
PNC inhibitor: perinucleolar compartment assembly inhibition. 140,000 tested, 3.1% active. PC3M PTB-GFP, PNC prevalence imaging, 16 h; hits give low values. activity change (PNC), negative = inhibition, % at 10 µM;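 active = readout at or below -70, meaning at least 70% loss of cells showing the perinucleolar compartment, a nuclear body marking cancer cells; inconclusive = readout between -30 and a set limit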;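 also: plate controls were DMSO wells for no effect and camptothecin positive control wells for full effect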
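Read-out is percentage of cells bearing a perinucleolar compartment, from automated 20x imaging of fixed, Hoechst-stained PC3M PTB-GFP cells. Cells were seeded 4 h, then exposed 16 h to compound (23 nl of library stock) in duplicate plates.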
12-hLO inh: inhibitors of human 12-lipoxygenase (ALOX12). AID 1452. 150,000 tested, 0.12% active. purified 12-hLO, xylenol orange hydroperoxide absorbance. Potency, µM (highest dose often 57.1 µM), inactives show at the top dose activity change, negative = inhibition, usual class: inhibitors; also: potency is read from the fitted curve at half-maximal effect; nearly all actives have a fitted effect of over 55% in size
Target sequence (P18054 whole entry, looked up): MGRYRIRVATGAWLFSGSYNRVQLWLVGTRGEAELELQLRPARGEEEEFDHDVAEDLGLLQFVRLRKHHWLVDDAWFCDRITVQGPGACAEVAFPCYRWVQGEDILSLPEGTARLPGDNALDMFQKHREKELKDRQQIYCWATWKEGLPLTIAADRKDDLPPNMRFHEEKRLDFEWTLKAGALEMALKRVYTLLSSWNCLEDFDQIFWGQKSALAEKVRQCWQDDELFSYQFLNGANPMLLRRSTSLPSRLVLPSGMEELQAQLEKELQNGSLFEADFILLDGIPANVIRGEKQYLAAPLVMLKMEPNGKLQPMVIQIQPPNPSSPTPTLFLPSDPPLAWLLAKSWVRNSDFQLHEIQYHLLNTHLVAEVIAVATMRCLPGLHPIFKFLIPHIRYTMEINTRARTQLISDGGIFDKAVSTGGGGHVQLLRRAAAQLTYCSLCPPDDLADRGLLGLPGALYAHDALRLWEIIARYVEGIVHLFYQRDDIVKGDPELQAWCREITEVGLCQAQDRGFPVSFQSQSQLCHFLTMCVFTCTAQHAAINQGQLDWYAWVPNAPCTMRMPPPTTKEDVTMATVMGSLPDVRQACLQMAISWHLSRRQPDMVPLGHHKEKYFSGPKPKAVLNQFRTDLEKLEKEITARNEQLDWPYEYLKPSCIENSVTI
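Lipoxygenase turnover measured by absorbance at 573 and 405 nm after Fe-XO development. Human 12hLO 150 nM, arachidonate 40 uM, pH 7.0 Hepes buffer with detergent; 15 min compound preincubation, 30 min reaction.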
* marks the source's active call; other numbers are inactive results; ? = inconclusive; . = not tested or not shown; [ ] = remark or other dose. Unless noted, calls follow the shape of the dose curve; as a rule, active = well fitted curve in the direction sought with a large enough effect; inconclusive = small, poorly fitted or top-dose-only effect, or another doubt; inactive = no such curve, though single readings can be large; an effect the other way counts as inactive or inconclusive. Unless noted, % is scaled to controls: 0 for no effect and ±100 for the full control effect.

SMILES | 15-hLO-2 inh | PNC inhibitor | 12-hLO inh
Oc1ccc(-c2csc(-c3ccccc3)n2)cc1O | 4µM* | ? | 13µM*
CC(C)CC(C(=O)O)N1C(=O)C2C3CC(C2C1=O)C1C(c2ccccc2)c2sc(=O)[nH]c2SC31 (stereo unspecified) | . | ? | 4%
Cc1ccc(C(=O)O/N=C/c2c(N3CCOCC3)n(C)c3ccccc23)cc1 | . | 82 | 8%
COC(=O)COc1cccc(NS(=O)(=O)c2ccc(NC(C)=O)cc2)c1 | 5% | -88* | 1%
Cc1ccc(CN2C(=O)CCC2C(=O)NCC2CCCO2)cc1 (stereo unspecified) | 3%[2.29 µM] | ? | 1%
COc1ccc(C(=O)NN/C(C)=C/C(=O)C(F)(F)C(F)(F)C(F)(F)F)cc1 | . | 13 | 5%
CC(C)OC(=O)n1c(=S)oc2ccccc21 | 7% | -4 | 0%
C[C@@H](C(=O)N[C@H](C(=O)O)c1ccccc1)n1nnc2ccccc2c1=O | . | -112* | -1%
Cc1cccc(C)c1NC(=O)CSc1nnc(-c2ccncc2)n1Cc1ccco1 | 11% | 2 | -2%
CN1CCN(C(=S)Nc2cccc(C(F)(F)F)c2)CC1 | . | ? | -2%
O=C(NC(=S)NCCSc1ccccc1)c1cccnc1 | . | -95* | -3%
O=C(COC(=O)/C=C/c1ccco1)Nc1cccc([N+](=O)[O-])c1 | . | -28 | -3%
C=CCn1c(Cc2cccs2)nnc1SC/C=C/c1ccccc1 | -12% | ? | -3%
CCCn1c(SCC(=O)Nc2ccc(OCC)cc2)nnc1C(C)C | . | 188 | 1%
NC(CSCC(=O)O)C(=O)O (stereo unspecified) | -1%[0.0915 µM] | . | 4%[0.00818 µM]
CCOC(=O)NCc1ccc(CNC(=O)OCC)cc1 | 2% | 0 | 0%
COc1ccccc1NC(=O)Cn1cnc2sc(C)c(S(=O)(=O)N3CCCCC3)c2c1=O | . | -113* | -1%
CC(=O)Nc1ccn(-c2ccccc2)n1 | . | -119* | 5%
CCOC(=O)C1CCCN(C(=O)Cc2ccc(C)cc2)C1 (stereo unspecified) | 7% | ? | 1%
Cc1oc(-c2ccccc2Cl)nc1CSCC(=O)NC1CCCC1 | 0% | 26 | 0%
Cc1ccc(S(=O)(=O)N2C(=O)CCC2C(=O)Nn2cnnc2)cc1 (stereo unspecified) | -2% | -14 | 1%
COC(=O)N1CCC2(CCN(C(=O)Nc3cccc(C#N)c3)CC2)CC1 | -1% | . | -2%
COc1ccc(-c2nnc3c4ccccc4c(C)nn23)cc1 | -5% | -89* | -2%
O=C(CNCC1CCCO1)Nc1ccccc1N1CCOCC1 (stereo unspecified) | -12% | -86* | -5%
COc1ccccc1-c1cc(NCc2ccccc2)ncn1 | -8% | . | .
SMILES | 15-hLO-2 inh | PNC inhibitor | 12-hLO inh
CCCc1c(OCCCOc2ccc(OCC(=O)O)cc2)ccc(C(C)=O)c1O | -17% | . | -12%
COc1ccccc1C1C2CCCCC2(O)CCN1CC(=O)Nc1ccccc1 (stereo unspecified) | 16% | -104* | -8%
C=CC(=O)OCCOCCOC(=O)C=C | -5% | . | -1%
CCOc1cccc(=O)c2c(C)n(Cc3ccco3)c(C)c12 | -20% | -100* | -25%
CC(C)CCNC(=O)CO/N=C/c1ccccc1OC(F)F | . | 93 | 3%
COc1ccccc1NC(=O)COC(=O)c1cnccn1 | 0% | ? | -2%
CCCC(=O)NC(=S)Nc1sc2c(c1C(N)=O)CCC2 | . | -11 | -1%
CC(C(=O)O)C1SC(=O)NC1=O (stereo unspecified) | -6% | 16 | 13%
CC(C)COc1ccc(CSCCNC(=S)Nc2ccccc2)cc1 | 25µM* | 56 | 28µM*
Clc1ccc2c(c1)C(C1=NCCN1)c1ccccc1CS2 (stereo unspecified) | . | ? | 1%
Cc1cc(C)n(-c2ccc(OCC(=O)O)nn2)n1 | 8% | -115* | 5%
O=C(Cc1ccccc1)Nc1nc2ccc(Cl)cc2c2nc(-c3ccco3)nn12 | 2% | . | 1%
CNc1ccnc(-c2ccccc2CN(C)C)n1 | 9% | . | -1%
O=C(Nc1ccccc1)N1CC[C@@]2(CCCN(C(=O)c3ccco3)C2)C1 | 6% | . | -1%
O=C(NCC1CCCO1)C1CCN(S(=O)(=O)Cc2ccccc2)CC1 (stereo unspecified) | 1% | -108* | -2%
CC(C)=CCOc1ccc(/C=C/C(=O)c2ccc(OCC=C(C)C)cc2OCC(=O)O)cc1 | ? | . | -21%[0.00818 µM]
C=CCN(C)CCCNC(=O)/C=N/O | . | -6 | 5%
Cc1noc(C)c1C(=O)N1CCC2(CCN(C(=O)NC(C)C)CC2)CC1 | 4% | . | 3%
COCCOC(=O)C1=C(C)NC(=O)N(C(C)=O)C1c1ccc(Cl)cc1 (stereo unspecified) | 2% | -7 | -2%
CCNc1ncc2nc(-c3ccccc3)c(=O)n(C)c2n1 | 6% | . | .
O=S(=O)(NC1=NCCC1)c1cccc(NC(=S)NCCc2ccccc2)c1 | . | ? | -2%
COc1ccccc1N1CSC2=C(C#N)C(c3ccc(SC)cc3)CC(=O)N2C1 (stereo unspecified) | 20µM* | -17 | ?
NS(=O)(=O)c1ccc(NC(=O)N2c3ccccc3Sc3ccccc32)cc1 | ? | 18 | 16µM*
CCC1=C2CC[C@H]3C(=O)N(CC)C(=O)[C@H]3[C@H]2[C@@]2(Cc3ccccc3)C(=NCCOC)OC(=O)N2C1=O | -3% | . | -1%
CCOc1ccc(Br)cc1S(=O)(=O)Nc1ccc(C(=O)Nc2ccccc2OC)cc1 | . | ? | -2%
SMILES | 15-hLO-2 inh | PNC inhibitor | 12-hLO inh
C=CS(=O)(=O)c1ccc(Oc2ccc(S(=O)(=O)C=C)cc2)cc1 | . | -134* | -4%
COCCn1c(Cc2ccccc2)nnc1SCC(=O)N1CCCCC1C (stereo unspecified) | 1% | -16 | 2%
Cn1c[n+](C)cc1-c1ccc(/C(N)=N/O)cc1 | . | -80* | -3%
COc1ccc(N(C)S(=O)(=O)c2cccc(C(=O)OC(C(=O)Nc3cc(C)cc(C)c3)c3ccccc3)c2)cc1 (stereo unspecified) | . | -102* | -1%
COC(=O)N1CCC2(CC1)CN(C(=O)Nc1ccc(OC)cc1)C2 | 2% | . | 0%
CSc1cccc(NS(=O)(=O)c2cccc3nsnc23)c1 | -7% | 11 | -14%
O=C(NC1CCCCC1)N1CCN(c2ncccn2)CC1 | -8% | -83* | 4%
Cc1ccc(NC(=O)COc2ccc(S(=O)(=O)N3CCOCC3)cc2)cc1 | -12% | 2 | -3%
O=C(N/N=C/c1c(F)c(F)c(F)c(F)c1F)c1ccc(Cn2cc(Br)cn2)o1 | . | -18 | -3%
CCn1c(Cc2ccccc2)nnc1SCC(=O)Nc1cc(C)on1 | -5% | -107* | -1%
C/C(=C\C(=O)Nc1nccs1)c1ccccc1 | 40% | 18 | -6%
CCCCNC(=O)Nc1ccccc1C(=O)NCc1ccco1 | -9% | -17 | -3%
CNC(=O)C1CC(=O)N(CCCc2ccccc2)C(=Nc2ccccc2)S1 (stereo unspecified) | 7% | ? | -9%
CC(=O)N1CCc2cc(S(=O)(=O)CCC(=O)N3CCN(C(=O)c4ccco4)CC3)ccc21 | . | -18 | 0%
COc1cc2c(cc1OC)-c1cc3nc4ccccc4nc3n1C(C)(C)C2 | 25µM* | . | -22%
Cc1cc(C)nc(NS(=O)(=O)c2ccc(NC(=O)CN3C(=O)c4ccccc4C3=O)cc2)n1 | -5% | -92* | 9%

Bioassay records as filed in PubChem BioAssay.
